From PubChem BioAssay AID651658 (Broad Institute, 2012)
Hit rate of the full screen: of about 340,000 compounds, about 5,100 (1.5%) were called active. Many of the other results were omitted from the sample, so actives are more common in it than they were. Unmarked numbers belong to inactive results.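 How the source made its calls: active means mean Tm shift, scaled 0 neutral to 100 positive control, at about 1.3% or above, every replicate too (limit read from the data); inconclusive means no clear call, values can overlap the other calls; inactive means the rest.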

Each molecule was assayed against Fibroblast growth factor 22 (Homo sapiens) (UniProt Q9HCT0) (assay: binders of human FGF22 protein, primary screen, FGF22 synaptogenesis inhibitor project, biophysical, thermal shift, single point (AID 651658)). Conditions: recombinant FGF22 thermal shift, SYPRO orange fluorescence; at 9.99 µM; hits give high values; percent of sucrose octasulfate shift, DMSO zero.
Sequence of Fibroblast growth factor 22 (Homo sapiens) (Q9HCT0 whole entry, looked up): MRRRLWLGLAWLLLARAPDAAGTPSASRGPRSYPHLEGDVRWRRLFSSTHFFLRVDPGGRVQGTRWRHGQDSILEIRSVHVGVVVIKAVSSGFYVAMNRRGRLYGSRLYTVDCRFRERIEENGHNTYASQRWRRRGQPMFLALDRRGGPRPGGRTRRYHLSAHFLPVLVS

SMILES	activity (Tm shift, normalised)
CC1CCCN(CC(O)COc2ccc3c(c2)OCO3)C1 (configuration not stated)	0.154%
COc1ccc(NC(=O)O[C@@H](c2ccc(OCCO)cc2)[C@@H](C)CCO)cc1	-1.48%
COc1ccc(-c2ccccc2[C@H]2[C@@H](CO)N(C(=O)C3CCC3)[C@H]2C#N)cc1	-0.131%
CCC(=O)N1[C@@H](CO)[C@@H](c2ccc(C3=CCCC3)cc2)C12CN(C(=O)COC)C2	0.109%
O=C(c1ccccc1F)N1CC(=O)N2[C@H](C1)[C@H](c1ccc(-c3ccc(F)cc3)cc1)[C@@H]2CO	1.26% (active)
COc1ccccc1NC(=O)CSc1nnc(CNC(=O)c2ccccc2F)o1	0.09%
Cc1cccc(-c2ccc([C@@H]3[C@H](CO)N4CCCCN(C(=O)c5ccc6c(c5)OCO6)C[C@@H]34)cc2)c1	-0.344%
CN(C(=O)CSc1nnc(-c2ccc(C(C)(C)C)cc2)n1C)C1CCS(=O)(=O)C1 (configuration not stated)	0.442%
CO[C@@H]1CN(C)C(=O)c2cc(NS(C)(=O)=O)ccc2OC[C@@H](C)N(C(=O)C2CCC2)C[C@@H]1C	-0.13%
C[C@@H]1CN([C@@H](C)CO)C(=O)c2cccc(NC(=O)Nc3ccc(C(F)(F)F)cc3)c2O[C@@H]1CN(C)S(=O)(=O)c1ccc(F)cc1	-0.433%
C[C@H](CO)N1C[C@H](C)[C@H](CN(C)Cc2ccncc2)Oc2ncc(C#CCC3CCCCC3)cc2C1=O	-0.367%
CO[C@H]1CN(C)C(=O)c2ccc(NC(=O)C3CCCC3)cc2OC[C@H](C)N(C(=O)CC2CC2)C[C@@H]1C	0.031%
COc1ccc(CN(C)Cc2nc3cc(OC)c(OC)cc3c(=O)[nH]2)c(OC)c1	43.6% (active)
COC(=O)c1ccc(NC(=S)NN2CCOCC2)cc1	43.4% (active)
Cc1cc(C)cc(OCC(=O)NC(C)c2ccccc2)c1 (configuration not stated)	0.179%
CCCNC(=O)N1CCC2(CC1)CN(C(=O)CN1CCOCC1)[C@H](CO)c1[nH]c3cc(OC)ccc3c12	-0.015%
O=C1C=CCCN1C(=O)/C=C/c1ccc(F)cc1	1.39% (active)
CC(C)c1cn([C@H]2C[C@@H]3O[C@H](CO)CC[C@@H]3O[C@@H]2CCc2ccc(C#CC3CCCCC3)cc2)nn1	0.095%
CCCNC(=O)C[C@@H]1CC[C@@H]2[C@H](COc3ccc(NC(=O)c4cc(F)cc(F)c4)cc3C(=O)N2C)O1	0.224%
Cn1c(=O)n(C)c2cc(S(=O)(=O)Nc3ccc(F)cc3)ccc21	-0.198%
